Compound activity deposited in PubChem BioAssay by National Center for Advancing Translational Sciences (NCATS).
A selection: hits, their analogues and other compounds. The true share with any hit is near 11%.
Pf growth 48h: inhibits P. falciparum growth in the first generation, 48 h; hit rate 5.9% among 310,000; P. falciparum luciferase growth in erythrocytes, 48 h; Potency, µM (series often up to 28.7 µM), for inactives: at the highest dose activity change, negative = inhibition, actives largely listed as inhibitors
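In quantitative HTS format, infected erythrocytes bearing luciferase-reporter parasites were treated for a single generation at 37 C. Luminescence after adding detection reagent served as the growth measure.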
AMA1 RON2 block: disrupts binding of P. falciparum AMA1 to RON2; Potency, µM (doses to about 58.2 µM), inactives show top-dose activity change, negative = inhibition, usual class: inhibitors; hit rate 0.2% among 360,000; AID 720542; AlphaScreen AMA1-biotinylated RON2 peptide binding;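 also: 0% = vehicle wells and -100% = peptide control; nearly all actives have a fitted effect of over 45% in size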
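AMA1 (3D7) with his tag at 25 nM final met compounds first, then biotinylated RON2 peptide at 25 nM; detection used donor plus acceptor beads, 10 µg/mL apiece, read by AlphaScreen after 30 min at room temperature.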
HCV inhibitor: inhibitors of hepatitis C virus infection. Huh7.5.1 HCVcc-Cre infection, luciferase reporter, 44 h. Potency, µM (series often up to 41.8 µM), inactives show at the top dose activity change, negative = inhibition, usual class: inhibitors. hit rate 3.4% among 340,000. AID 651820
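Infectious HCV cell culture screen: compound-treated cells (1,000/well, pre-plated 4 h) are infected with HCVcc-Cre at roughly 0.5 moi and grown 44 h. Infection is quantified by luciferase signal after 15 min substrate incubation at room temperature.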
Pf growth 96h: inhibits malaria parasite growth, 96 h; hit rate 6.9% among 320,000; Potency, µM (highest dose often 28.7 µM), without a hit: at the top dose activity change, negative = inhibition, hits mostly inhibitors; AID 504834; P. falciparum luciferase reporter growth, 96 h
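96 h incubation, 37 C, 5% CO2, of luciferase-reporter P. falciparum-infected RBCs (2% hematocrit, 0.05% parasitemia final) with test compounds; endpoint luminescence.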
* marks the source's active call; other numbers are inactive results; ? = inconclusive; . = not tested or not shown. Calls follow the shape of the dose curve; as a rule, active = well fitted curve in the direction sought with a large enough effect; inconclusive = small, poorly fitted or top-dose-only effect, or another doubt; inactive = no such curve, though single readings can be large; an effect the other way counts as inactive or inconclusive. Unless noted, % is scaled to controls: 0 for no effect and ±100 for the full control effect; potency is read from the fitted curve at half-maximal effect.

SMILES	Pf growth 48h	AMA1 RON2 block	HCV inhibitor	Pf growth 96h
COc1ccc(C2C(C(=O)c3sc(C)nc3C)=C(O)C(=O)N2CCN(C)C)cc1OC (stereo unspecified)	13.3%	-4.0%	?	.
O=C1CC(c2ccsc2)c2cc3c(cc2N1)OCCO3 (stereo unspecified)	?	-4.9%	?	11.7µM*
Cc1ccc(N(CC(=O)N2CCOCC2)S(C)(=O)=O)cc1Cl	4.5%	12.3%	18.5%	?
CCNc1nc(OC)nc(N2CCC(Cc3ccccc3)CC2)n1	-13.9%	-0.8%	?	13.1µM*
Cc1ccc2nc(/C(C#N)=C\c3ccc(N4CCCCC4)c([N+](=O)[O-])c3)[nH]c2c1	?	-8.7%	7.08µM*	?
CCOc1ccc(C(=O)NCC(=O)N2CCC3(CC2)NCCc2[nH]cnc23)cc1	1.3%	-0.8%	7.4%	18.1%
CCOC(=O)c1ccc(N(CC(=O)NC2CCCC2)C(=O)CNC(=O)c2ccco2)cc1	9.28µM*	14.4%	-2.1%	6.6%
Nc1[nH]c(C(=O)c2ccccc2)c(-c2cccc3ccccc23)c1C(=O)NCc1ccccc1	.	24.7%	.	.
Fc1ccc(Cn2ccc(-c3cnc(-c4ccccc4)s3)n2)cc1	.	129.0%	10µM*	15.4%
Cn1c(-c2cccc(Br)c2)cnc1NCc1ccccc1O	?	?	-15.3%	5.22µM*
COc1ccc(Cc2noc(=O)[nH]2)cc1	.	-8.8%	.	.
CCCc1cc(=O)oc2cc(OC(C)C(=O)NCc3ccccn3)c(Cl)cc12 (stereo unspecified)	-7.8%	13.1%	-9.4%	10.4µM*
COCCNC(=O)CSc1nc2nn(-c3ccccc3)c(=O)c-2c2n1CCCCC2	-19.4%	20.8%	20.8%	?
COc1ccc([C@@H]2[C@@H]3C(=O)N(C(C)(C)C)C(=O)[C@@H]3[C@]3(Cc4ccc(Cl)cc4)C(=O)N(c4cccc(Br)c4)C(=O)N23)cc1	?	-3.8%	9.6%	?
NC(=O)c1cc(N2C(=O)C=CC2=O)ccc1Cl	2.33µM*	-1.9%	.	0.0%
CCCC(=O)Nc1nc(C)c(-c2csc(Nc3ccc(Cl)cc3)n2)s1	0.828µM*	72.7%	-4.1%	?
C[C@H](NC(=O)Nc1cccc(Br)c1)C(=O)O	17.6%	14.9%	19.3%	33.1%
CCC(C(=O)OCC(=O)N1C(C)CCCC1C)c1ccccc1 (stereo unspecified)	-11.1%	-6.2%	-15.0%	13.6%
COCCn1c(C)cc(C2=NNC(=Nc3ccccc3)SC2)c1C	?	34.2%	?	-137.6%
Cc1c(NS(=O)(=O)c2ccc3c(c2)Cc2ccccc2-3)c(=O)n(-c2ccccc2)n1C	2.3%	-0.5%	-9.2%	0.6%
Fc1ccc(-c2cc(C(F)(F)F)nc(NCC3CCCO3)n2)cc1 (stereo unspecified)	?	31.1%	10µM*	?
Oc1ccc2ccccc2c1C=Nc1ccc(Cl)cn1	-0.6%	8.5%	1.6%	13.1µM*
O=C(CN1CCN(c2ccccc2)CC1)N1N=CCC1c1ccccc1 (stereo unspecified)	29.1%	1.8%	?	?
O=S(=O)(NCCSc1ccccn1)c1ccc(Br)cc1	-11.1%	-15.1%	-11.5%	19.6%
Cc1cc(NC(=O)c2cc(-c3ccncc3)nc3c(C)cccc23)no1	?	-8.5%	?	36.8%
SMILES	Pf growth 48h	AMA1 RON2 block	HCV inhibitor	Pf growth 96h
Cc1ccc(Cl)cc1N1CCN(C(=O)c2ccc3c(c2)CCN3S(C)(=O)=O)CC1	?	.	.	-39.4%
COc1ccc(N(C(=O)CNC(=O)c2ccco2)C(C(=O)NC2CCCC2)c2ccncc2)cc1 (stereo unspecified)	11.4%	-1.9%	-28.4%	2.62µM*
COc1ccc(N(CC(=O)N2CCN(c3ccc(Cl)cc3)CC2)S(=O)(=O)c2c(C)noc2C)cc1	?	-12.3%	11.2µM*	?
O=[N+]([O-])c1ccccc1S(=O)(=O)NCc1ccc(F)cc1	1.1%	-18.4%	8.4%	0.0%
COc1ccc(CCn2c(=N)c(C(=O)NCC3CCCO3)cc3c(=O)n4ccccc4nc32)cc1 (stereo unspecified)	4.65µM*	6.4%	11.8%	4.65µM*
C=CCNC(=O)N1CCC(c2nc3ccccc3s2)CC1	-12.5%	4.8%	4.2%	?
CC(C)C(OC(=O)c1cccc(S(=O)(=O)NCC(F)(F)F)c1)C(=O)NC(N)=O (stereo unspecified)	23.0%	-2.7%	?	62.0%
O=C(CCn1cccc1)NCCc1ccc(Cl)cc1	6.4%	-10.6%	-5.2%	10.4µM*
